# Source: PubChem BioAssay
# KB-V1 MDR tox: kills drug-selected multidrug resistant KB-V1 cells. Potency, µM (series often up to 46.1 µM), usual class: cytotoxic. AID 1347076. 400,000 compounds, 3.4% hits. KB-V1 MDR cells viability, CellTiter-Glo, 72 h; further: on the % scale 0 is the no-effect control and ±100 the full control effect; nearly all actives have a fitted effect of over 60% in size
#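 KB-V1 cells (P-gp-expressing MDR subline of KB-3-1) in phenol-red-free DMEM with 10% FBS were exposed to library compounds over a concentration series for 72 h at 37 degrees C. Viability read by CellTiter-Glo luminescence; concentration-effect curves fitted after normalization.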
# KB-3-1 tox: kills parental KB-3-1 adenocarcinoma cells | 400,000 compounds, 1.4% hits | KB-3-1 viability, CellTiter-Glo ATP luminescence, 72 h | AID 1347075 | Potency, µM (titrated, usually from 46.1 µM), most hits filed as cytotoxic; further: on the % scale 0 is the no-effect control and ±100 the full control effect; nearly all actives have a fitted effect of over 60% in size
#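 Viability of parental KB-3-1 cells, measured by CellTiter-Glo luminescence, followed a 72 h incubation at 37 °C with pinned compounds in phenol-red-free DMEM containing 10% FBS.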
# HepG2 viability: kills HepG2 cells in TGF-b inhibitor counter-screen; Potency, µM (doses to about 46.1 µM), inactives show top-dose activity change, negative = cytotoxicity, usual class: cytotoxic; HepG2 CAGA-GFP viability, ATP luminescence, 18 h; AID 588856; 410,000 compounds, 0.76% hits
#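 CellTiter-Glo luminescence gave cytotoxicity after 18 hours at 37 degrees C. The cells were HepG2 CAGA-GFP in 1% FBS DMEM, stimulated with 500 pg/mL TGF-beta after compound addition. %Activity was normalised to no-cell wells (complete cell-killing) and DMSO (no toxicity), and curves were fitted and classified.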
# TGFb SMAD3 inh: inhibitors of TGF-b signaling | HepG2 CAGA-GFP TGF-b/SMAD3 reporter, GFP fluorescence, 18 h; TGF-beta stimulated, 500 pg/mL final | Potency, µM (highest dose often 46.1 µM), inactives show top-dose activity, negative = inhibition, usual class: inhibitors | 410,000 compounds, 1.2% hits | AID 588855; further: on the % scale 0 is the no-effect control and ±100 the full control effect; nearly all actives have a fitted effect of over 65% in size
#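 GFP signal (ex488/em500-530) from TGF-beta-stimulated HEPG2 CAGA-GFP cells, 500 pg/mL final, 18 h at 37 degrees C in DMEM plus 1% FBS, normalized to unstimulated and DMSO-stimulated controls.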
# HT1080-NT tox: kills 2HG-producing HT-1080-NT fibrosarcoma cells; HT-1080-NT fibrosarcoma viability, CellTiter-Glo ATP luminescence, 48 h; Potency, µM (top dose mostly 46.1 µM), for inactives: at the top dose activity, negative = less viability, usual class: cytotoxic; 360,000 compounds, 1.6% hits; AID 686970;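 further: NT is the 2HG producing partner of a matched IDH1 knockdown line; 0% = DMSO-treated cells and -100% = media-only wells without cells; nearly all actives have a fitted effect of over 55% in size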
#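 Luminescent CellTiter-Glo readout after 48 hours of compound exposure at 37 degrees C defined viability of HT-1080-NT cells. Activity was normalized to DMSO wells and cell-free media wells; concentration-response curves were fitted and assigned curve classes.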
# HT1080 IDH1KD tx: kills HT-1080 cells with IDH1 knockdown. HT-1080 IDH1 knockdown viability, ATP luminescence, 48 h. 360,000 compounds, 2% hits. Potency, µM (highest dose often 46.1 µM), without a hit: at the highest dose activity, negative = toxicity, actives largely listed as cytotoxic;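 further: 0% = DMSO wells and -100% = cell-free medium wells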
#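 Knockdown cells (IDH1KD HT-1080) received compounds 2 h after plating at 750 cells/well and were kept 48 h at 37 °C in 5% FBS RPMI. A CellTiter-Glo luminescence read gave % activity for curve fitting.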
# * marks the source's active call; other numbers are inactive results; i = inactive; ? = inconclusive; nt = no result given; [ ] = dose if it differs, or a comment. Most compounds without a hit are left out; they make up all but 6.6% or so of the library. The call rests on the fitted dose curve; in most records, active means well fitted curve in the direction sought with a large enough effect; inconclusive means small, poorly fitted or top-dose-only effect, or another doubt; inactive means no such curve, though single readings can be large; an effect the other way counts as inactive or inconclusive. Potency means the concentration at half of the fitted maximal effect.
SMILES,KB-V1 MDR tox,KB-3-1 tox,HepG2 viability,TGFb SMAD3 inh,HT1080-NT tox,HT1080 IDH1KD tx
CC1(C)CC(=O)C2=C(C1)OC(N)=C(C#N)C2c1ccoc1 (centres undefined),?,i,0.6%,0.9%,2.7%,2.4%
Cc1cccc(N2CCN(C(=O)c3cc4c(=O)[nH]c5ccc(C)cc5c4s3)CC2C)c1 (centres undefined),i,i,-3.5%,21.2%,nt,nt
CCOc1ccc(CCNC(=O)CN2C(=O)COc3ccc(S(=O)(=O)N4CCC(C)CC4)cc32)cc1,?,?,-22.8%,0.1%,nt,nt
COc1ccc(NC(=O)Nc2nnc(-c3cccs3)s2)cc1,i,i,-1.6%,5.3%,14.8%,7.1%
Cc1ccc(C)c(CN2C(=O)c3ccccc3S(=O)c3ccc(C(=O)N4CCCCC4)cc32)c1 (centres undefined),i,i,0.2%,?,nt,nt
CC1(C(=O)NCc2cccc3ccccc23)CCN1Cc1ccccc1OC(F)F (centres undefined),i,?,-40.8%,?,?,?
CCCCCCCC(=O)NNC(=O)c1c(O)c2ccccc2n(CC)c1=O,18.4µM*,?,0.7%,-5.1%,11.5%,-2.2%
CCc1ccccc1Nc1nn2c(=O)c3ccc(C(=O)NC4CCCCC4)cc3nc2s1,i,i,4.5%,1.5%,nt,nt
Cc1cc(C)nc(N2CCC(C(=O)NCc3ccco3)CC2)n1,16.4µM*,i,-1.7%,3.9%,10.1%,7.2%
Cc1ccc(C(=O)Nc2cccc(O)c2)cc1S(=O)(=O)N1CCCCCC1,i,?,-0.5%,?,-21.4%,-20.2%
CCOC(=O)C1=C(O)CSC1=Nc1cccc2ccccc12,23.1µM*,i,7.2%,-4.5%,1.3%,-3.1%
CCOc1ccc(NC(=O)CSc2cn(CC(=O)N3CCOCC3)c3ccccc23)cc1,nt,nt,2.4%,-2.1%,nt,nt
O=C(Nc1ccc(N2CCN(C(=O)c3cccs3)CC2)cc1)c1ccc(F)cc1,0.184µM*,i,-9.1%,-0.8%,0.4%,2.8%
CC(CNC(=O)CN1C(=O)COc2ccc(S(=O)(=O)N3CCCCCC3)cc21)c1ccccc1 (centres undefined),nt,nt,-19.6%,?,nt,nt
CCOC(=O)c1nnc(-c2ccc(C)cc2)nc1Sc1ccccc1Cl,i,?,-11.9%,?,-8.9%,0.6%
O=C(N/N=C/c1ccc2c(c1)OCO2)c1ccc(NC(=O)c2ccccc2Cl)cc1,i,i,-37.0%,-15.9%,?,?
CC(Oc1ccccc1)C(=O)Nc1cccc([N+](=O)[O-])c1 (centres undefined),i,i,0.6%,3.6%,-18.0%,-1.3%
O=C(NCc1cccc(C(F)(F)F)c1)c1cccc(S(=O)(=O)NCc2ccccc2)c1,18.4µM*,i,-47.5%,?,0.1%,-4.2%
COC(=O)c1[nH]c2cc(OC)ccc2c1NC(=O)CN1CCN(c2cccc(C)c2)C(C)C1 (centres undefined),20.6µM*,?,5.4%,-29.6%,?,?
COc1cccc2sc(Nc3nc(-c4ccncc4)cs3)nc12,8.2µM*,5.8µM*,8.3%,9.5%,2.31µM*,2.31µM*
O=C(NCC(c1ccc2c(c1)OCO2)N1CCN(c2ccccc2F)CC1)c1ccccc1F (centres undefined),i,i,-3.7%,10µM*,nt,nt
O=C(CCn1cnc2ccccc21)N/N=C/C=C/c1ccccc1,i,i,-16.9%,1.0%,6.2%,0.0%
CCOc1ccc2c(c1)c(=O)c(C(=O)c1ccc(CC)cc1)cn2CC(=O)Nc1ccc2c(c1)OCCO2,i,i,5.6%,2.0%,nt,nt
Cc1ccc(-n2c(N)c(C(=O)Nc3c(C)n(C)n(-c4ccccc4)c3=O)c3nc4ccccc4nc32)cc1,23.1µM*,?,2.9%,15.1%,-2.6%,-7.0%
CC1(Cc2ccc(OC(F)(F)F)cc2)C(=O)Nc2ccc(S(=O)(=O)NC3CCCCC3)cc21 (centres undefined),?,?,11.2µM*,?,13µM*,11.6µM*
SMILES,KB-V1 MDR tox,KB-3-1 tox,HepG2 viability,TGFb SMAD3 inh,HT1080-NT tox,HT1080 IDH1KD tx
S=C(Nc1ccccc1)N1CCC(Cc2ccccc2)CC1,i,11.6µM*,5.0%,-17.8%,?,?
COc1ccc(C=O)cc1OS(=O)(=O)c1ccc(NC(C)=O)cc1,i,i,14.8%,14.8%,-26.4%,?
Cn1c(-c2sc3ccccc3c2Cl)n[nH]c1=S,16.4µM*,20.6µM*,-12.9%,-19.5%,7.8%,1.6%
CC(=O)Nc1ccc(/C=N/Nc2nc3ccccc3[nH]2)cc1,i,23.1µM*,-75.6%,?,?,?
CCc1ccccc1NC(=O)Cn1c(=O)ccc2cc(S(=O)(=O)N3CCCC3)ccc21,i,i,-29.1%,-1.0%,nt,nt
CC(=O)Cc1nsc(NC(=O)c2ccc(-c3ccc(Cl)c(Cl)c3)o2)n1,i,i,-0.3%,5.1%,6.0%,0.0%
CC(C)COCc1ccc(O)c2ncccc12,?,?,-49.2%,10µM*,20.6µM*,10.3µM*
Cc1nc2ccn(Cc3cccnc3)c(=O)c2cc1C(=O)NCc1ccc(Cl)cc1,i,?,1.5%,-8.7%,nt,nt
Cn1c(N2CCCC2)nc2c1c(=O)n(Cc1ccc(Cl)cc1)c(=O)n2C,?,i,-32.9%,-7.9%,-12.3%,-8.3%
NC(=O)C1CCN(c2csc3ccc(F)cc3c2=O)CC1,i,i,-13.4%,0.2%,nt,nt
Cc1onc(-c2ccccc2)c1C(=O)NNC(=S)NC(=O)c1ccc(Cl)cc1Cl,?,i,12.6µM*,?,-20.2%,?
